Screening data deposited in PubChem by National Center for Advancing Translational Sciences (NCATS).
G9a block: blocks human histone lysine methyltransferase G9a | Q96KQ7 | G9a H3K9 monomethylation, AlphaScreen, 2 h | Potency, µM (top dose mostly 102 µM), for the others: at the highest dose activity, negative = inhibition, most hits filed as inhibitors | hit rate 8.8% among 350,000 | AID 504332; note: % is set by controls: 0 for no effect and ±100 for the full control effect; nearly all actives have a fitted effect of over 75% in size
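Enzyme 20 nM + cpd, 15 min RT; add b-H3K9 pep 500 nM / SAM 20 uM; 2 h RT; anti-H3K9me1 Ab 0.5 ug/mL + SA donor / anti-rabbit acceptor beads 20 ug/mL each, 10 min; AlphaScreen read.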
Sfp PPTase inh: Sfp phosphopantetheinyl transferase inhibition | hit rate 3.5% among 310,000 | Q9F4F7 | Potency, µM, for inactives: largest response in the series, negative = inhibition, usual class: inhibitors | Biochemical Sfp PPTase activity, qHTS;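 note: the enzyme is Sfp with the accession as filed and its product quenches rhodamine fluorescence; 0% = enzyme reaction without inhibitor and -100% = no enzyme wells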
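Compounds were incubated with enzyme (final 15 nM) for 15 min at room temperature before substrate addition started the reaction. Fluorescence at 525 nm excitation, 598 nm emission was recorded immediately and after 30 minutes.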
BAZ2B inh: BAZ2B (human) inhibition | AlphaScreen BAZ2B-H3K14Ac peptide displacement | hit rate 4.4% among 360,000 | Potency, µM (titrated, usually from 114 µM), inactives show at the top dose activity change, negative = inhibition, most hits filed as inhibitors | AID 504333; note: % is set by controls: 0 for no effect and ±100 for the full control effect; nearly all actives have a fitted effect of over 60% in size
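AlphaScreen luminescence quantifies BAZ2B engagement of H3K14Ac peptide; the protein and biotinylated peptide are both at 50 nM final, buffer PBS pH 7.4 with 0.01% Tween-20, all steps at room temperature.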
JMJD2A Tudor: inhibitors of human JMJD2A Tudor domain; O75164; Potency, µM (doses to about 114 µM), inactives show at the highest dose activity change, negative = inhibition, most hits filed as inhibitors; AlphaScreen JMJD2A-Tudor / H3K4me3 peptide binding; hit rate 4.4% among 390,000; note: % is set by controls: 0 for no effect and ±100 for the full control effect; nearly all actives have a fitted effect of over 50% in size
HP1b chromo inh: HP1-beta chromodomain-methylated histone interaction inhibition; AlphaScreen HP1-beta / biotin-H3K9me3 peptide binding; Potency, µM (series often up to 114 µM), for inactives: at the top dose activity change, negative = inhibition, usual class: inhibitors; hit rate 0.56% among 390,000; note: nearly all actives have a fitted effect of over 70% in size
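HP1-beta protein (50 nM final) preincubated 30 min at room temperature with biotinylated H3(1-18)K9me3 peptide (50 nM) in PBS pH 7.4, 0.01% Tween-20, then compound added for 30 min. AlphaScreen streptavidin donor/nickel chelate acceptor beads (10 ug/mL final), 30 min dark, luminescence read.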
L3MBTL1 block: L3MBTL1 (human) inhibition. AlphaScreen L3MBTL1–H3K9me1 peptide binding. Q9Y468. AID 485360. Potency, µM (top dose mostly 57.1 µM), inactives show at the highest dose activity, negative = inhibition, usual class: inhibitors. hit rate 0.66% among 230,000; note: % is set by controls: 0 for no effect and ±100 for the full control effect; nearly all actives have a fitted effect of over 60% in size
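L3MBTL1 (50 nM) pre-complexed 30 min with biotinylated H3(1-15)K9me1 peptide (75 nM), then compounds added for 30 min at room temperature; AlphaScreen streptavidin donor/nickel chelate acceptor beads (10 ug/mL final) read after 30 min dark incubation.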
The depositor's hits bear a star; ? = inconclusive; / = no result given; ! = a repeat was not active; [ ] = remark or other dose. Only some compounds are listed: those with a hit (about 12% of all), similar ones and a draw of the others. Calls come from the whole dose curve; as a rule, active = well fitted curve in the direction sought with a large enough effect; inconclusive = small, poorly fitted or top-dose-only effect, or another doubt; inactive = no such curve, though single readings can be large; an effect the other way counts as inactive or inconclusive. Potency is the fitted concentration of half-maximal effect.

SMILES | G9a block | Sfp PPTase inh | BAZ2B inh | JMJD2A Tudor | HP1b chromo inh | L3MBTL1 block
COc1ccc(C2Nc3ccccc3C(=O)N2CCO)cc1COc1ccc(NC(C)=O)cc1 (stereo unspecified) | / | / | / | 79µM* | / | /
Cc1ccc(NS(=O)(=O)c2ccc3[nH]c4c(c3c2)CCCC4)c(C)c1 | 16µM* | / | 40µM* | 28µM* | ? | /
COc1cccc(C(=O)C(C#N)=C(SC)SC)c1 | 40µM* | 4µM* | -24% | -20% | -22% | 3%
N#Cc1cc2c(nc1S(=O)(=O)Cc1ccccc1)CCCC2 | 27% | -10% | -6% | -7% | 48% | 39%
Cc1ccc(N2C(=O)/C(=C/c3cccnc3)SC2=S)cc1 | 10%[59 µM] | 2% | -3% | -8% | 3% | 16%
N#C/C(=C\c1cccnc1)c1ccccn1 | 29% | 5% | 4% | 1% | 26% | /
COc1ccc(NC(=O)c2ccc(NC(=O)c3nc4nc(C)cc(C)n4n3)cc2)cc1 | 35µM* | / | 35% | -15% | 10% | 3%
CCOC(=O)/C(=C/c1ccco1)NC(=O)c1ccc(Br)o1 | / | -27% | -7% | -13% | 9% | -4%
Cc1nn(-c2ccc(F)cc2)c(Cl)c1C(=O)NCC1CCCO1 (stereo unspecified) | 8%[59 µM] | / | 9% | -3% | 20% | 2%
CC1CCCN(c2c([N+](=O)[O-])c(=O)oc3ccccc23)C1 (stereo unspecified) | 45µM* | 21% | 8% | -8% | 27% | -1%
COc1cc(/C=C(\C#N)c2nc3ccccc3s2)ccc1OCC(=O)Nc1ccccc1 | -33% | ? | -27% | -4% | 16% | -10%
CCCCCC1C(=O)CCC1CC(=O)OC (stereo unspecified) | / | 12% | / | -3% | 34% | /
CC1(C)CC(=O)C2=C(C1)Nc1cc3c(cc1C2c1ccc(F)cc1)OCO3 (stereo unspecified) | / | -21% | ? | -29% | 23% | -1%
CC(C)c1ccc(S(=O)(=O)N2CCN(C(=O)C3CCCCC3)CC2)cc1 | -4% | 11% | -11% | 0% | 37% | /
Cc1ccc(S(=O)(=O)c2[nH]c(-c3ccccc3)nc2SCC(=O)O)cc1 | ? | / | -21% | -18% | 42% | /
Cc1ccc(NCN2C(=O)C3C4C=CC(C4)C3C2=O)cc1 (stereo unspecified) | 7% | 0% | 9% | 18µM* | -8% | 4%
O=C1OC(c2cccs2)=N/C1=C\c1ccc(-c2ccccc2Cl)o1 | 40µM* | -12% | -36% | ? | ? | -5%
CCc1ccc(NC(=O)CSc2nc(-c3ccc(C)cc3)nc3c2Cc2c(CO)cnc(C)c2O3)cc1 | 10%[12.7 µM] | / | 50µM* | -24% | 43% | -9%
COc1cc(C2CC(=O)Oc3ccc(C(C)(C)C)cc32)cc(OC)c1OC (stereo unspecified) | 13% | -10% | / | -9% | 27% | -4%
Cc1cc(OCC(=O)NCCO)cc(C)c1Cl | -7%[59 µM] | -11% | 8% | 89µM* | 15% | 1%
Cc1ccc(C)c(NC(=O)C(Sc2cccc[n+]2[O-])c2ccccc2)c1 (stereo unspecified) | 45µM* | -11% | -1% | -17% | 22% | -26%
COc1ccc(C2=NOC3(CC(=O)N(c4ccc(F)cc4)C3=O)C2)c(OC)c1 (stereo unspecified) | 50µM* | 11% | -29% | -27% | 6% | /
O=C(CCCl)Nc1cccc2cccnc12 | / | / | / | 79µM* | 68% | /
Cc1ccn2c(NC3CCCCC3)c(-c3ccc(C)o3)nc2c1 | / | / | / | ? | 11% | /
O=C1Nc2ccccc2C1(O)C/C(=N/O)c1ccccc1 (stereo unspecified) | -5% | 13% | -11% | 20µM* | -16% | 8%
SMILES | G9a block | Sfp PPTase inh | BAZ2B inh | JMJD2A Tudor | HP1b chromo inh | L3MBTL1 block
O=C(NCc1nnc(-c2cc3ccccc3[nH]2)o1)c1ccccc1 | / | / | / | -20% | / | /
Cc1ccn2c(Nc3ccccc3C)c(-c3ccccn3)nc2c1 | ? | -8% | 22µM* | 45µM*! | ? | /
CC(C)(NC(=O)c1cc(Cl)c2ccccc2c1O)C(=O)O | 32µM* | 17% | -21% | -15% | 30% | -10%
Cc1ccccc1NC(=O)CSc1nc(-c2cccs2)nc2cc(=O)[nH]n12 | 17%[12.7 µM] | / | 50µM* | ? | 6% | -10%
Cc1ccc(C)c(-c2cc(C(=O)NCc3cccs3)c3ccccc3n2)c1 | 43%[12.7 µM] | 12% | -14% | -4% | 24% | 0%
COC(=O)C1CN(C(=O)COc2ccc(Cl)c(C)c2)c2ccccc2O1 (stereo unspecified) | -6%[0.501 µM] | 2% | 1% | 15% | 99% | /
COc1ccccc1-c1oc2ccccc2c(=O)c1OC | / | 2% | / | / | / | /
Cc1cc(C)nc(Nc2nc(-c3ccccc3)cs2)n1 | / | -18% | -2% | -10% | 21% | -2%
O=C(O)CSc1c2c(nc3cc(C(=O)Nc4cccc(C(F)(F)F)c4)ccc13)CCC2 | 40µM* | -24% | 71µM* | 79µM* | 17% | /
COc1ccc(C(=O)Nc2cc3c(cc2C(=O)O)OCCCO3)c(OC)c1 | 18%[59 µM] | 15% | 0% | -8% | 0% | /
O=C(NCc1ccc(Cl)cc1)N1CCN(S(=O)(=O)c2ccccc2)CC1 | 50µM* | 8% | -3% | -12% | -14% | /
O=c1[nH]c(-c2ccc(O)cc2)nc2scc(-c3cccs3)c12 | 5% | -1% | 3% | -10% | 28% | 2%
CC1CCCCN1S(=O)(=O)c1ccc(C(=O)N(CCCN(C)C)c2nc3cc4c(cc3s2)OCO4)cc1 (stereo unspecified) | 50µM* | 4% | ? | ? | -4% | /
COc1ccc2[nH]cc(CCNc3nc(-c4ccc(N(C)C)cc4)nc4ccccc34)c2c1 | -2%[0.501 µM] | 18µM* | / | / | / | /
C#CCOCCOCCOCCNc1nc(N2CCN(C(=O)[C@H](CCC(=O)O)n3cc(CN)nn3)CC2)nc(N2CCN(C(=O)[C@H](CCCN=C(N)N)n3cc(C(N)[C@@H](C)CC)nn3)CC2)n1 (stereo partly specified) | / | / | / | ? | 22% | 0%
NCCNC(=O)c1c(O)c2cccc3c2n(c1=O)CCC3 | / | 6% | ? | -10% | 50% | 1%
COc1nc(N2CCCCCC2)nc(N2CCCCCC2)n1 | 62%[59 µM] | -7% | 37% | 27% | 108% | /
COc1ccc(-c2nc(SCC(=O)Nc3ccc4c(c3)OCCO4)c(-c3ccc(C)cc3)[nH]2)cc1OC | -11%[59 µM] | / | -23% | ? | 2% | /
